Consider 32 compounds from PubChem BioAssay (EPA / NIEHS).

Assay [1] can be described thus: CCTE_Harrill_HTTr_Viability_MCF7: CCTE's 6-hour Cell Viability Assessment for the High-Throughput Transcriptomics (HTTr) Platform, in MCF-7 cells cultured in DMEM + 10% fetal bovine serum, Harrill Lab (AID 2284010). The gist of the method:
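Propidium iodide exclusion, imaged by high-content analysis, gauged viability after a six-hour exposure across eight concentrations. Cells were MCF-7 grown in DMEM with 10% fetal bovine serum; fits run in both directions against DMSO.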

Assay [2] can be described thus: CCTE_Harrill_HTTr_Apoptosis_MCF7: CCTE's 6-hour Apoptosis Assessment for the High-Throughput Transcriptomics (HTTr) Platform, in MCF-7 cells cultured in DMEM + 10% fetal bovine serum, Harrill Lab (AID 2284011). The gist of the method:
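MCF-7 cells in DMEM + 10% FBS exposed 6 h to chemicals over an eight-point dilution series. Caspase-3/7 activation imaged by high-content CellEvent Green staining; fitted bidirectionally versus DMSO.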

Assay [3] can be described thus: CCTE_Harrill_HTTr_CellCount_MCF7: CCTE's Cell Proliferation Assessment for the High-Throughput Transcriptomics (HTTr) Platform, Harrill Lab (AID 2284012; active means hit-call score of the fitted dose curve at least 0.9, where 1 is the maximum;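 further: cells exposed to compound for six hours; intended direction is loss of nuclei count meaning fewer cells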). The gist of the method: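 Cell count from high-content imaging of Hoechst-labeled nuclei serves as viability/growth readout. Chemicals were applied to MCF-7 cells in eight concentrations for six hours, with fitting in both directions relative to DMSO.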

SMILES strings stand for the structures. Results filed as inconclusive are left out. Activity calls are given as the source filed them. How the source made its calls, unless noted: active means hit-call score of the fitted dose curve at least 0.9, where 1 is the maximum; inactive means score below 0.9.

With `c1ccc2c(c1)sc1ccccc12`, the outcome in assay [1], in assay [2] and in assay [3] was inactive.
For the compound `O=C(O)CF`, the result in assay [1], in assay [2] and in assay [3] was inactive.
Regarding `CCCCN(CCCC)N=O`, the outcome in assay [1], in assay [2] and in assay [3] was inactive.
For the compound `Cc1ccc(O)cc1C`, the result in assay [1], in assay [2] and in assay [3] was inactive.
Regarding `CCCCOCC1CO1` (stereo not drawn), the outcome in assay [1], in assay [2] and in assay [3] was inactive.
`Cc1c([N+](=O)[O-])cc2c(c1[N+](=O)[O-])C(C)(C)CC2(C)C`: the result in assay [1], in assay [2] and in assay [3] was inactive.
Consider `CCN(CC)c1ccccc1`, for which the outcome in assay [1], in assay [2] and in assay [3] was inactive.
Turning to `CCOS(=O)(=O)OCC`, the result in assay [1], in assay [2] and in assay [3] was inactive.
On to `CSC(C)(C)C=NO`, for which the result in assay [1], in assay [2] and in assay [3] was inactive.
As for `CCOC(=O)c1ccccc1C(=O)OCC`, the result in assay [1], in assay [2] and in assay [3] was inactive.
With `CCCCN(CCCC)SN(C)C(=O)Oc1cccc2c1OC(C)(C)C2`, the outcome in assay [1] and in assay [2] was inactive.
For `CC(C)(C)OOC(C)(C)C`, the outcome in assay [1], in assay [2] and in assay [3] was inactive.
For `O=NN1CCCC1`, the outcome in assay [1], in assay [2] and in assay [3] was inactive.
As to `CC(C)(C)N(NC(=O)c1ccc(Cl)cc1)C(=O)c1ccccc1`, the result in assay [1], in assay [2] and in assay [3] was inactive.
Turning to `c1ccc(OP(Oc2ccccc2)Oc2ccccc2)cc1`, the result in assay [1] and in assay [2] was inactive.
In the case of `CCOP(=S)(NC(C)C)Oc1ccccc1C(=O)OC(C)C` (stereo not drawn), the outcome in assay [1], in assay [2] and in assay [3] was inactive.
For `CCCCC(CC)COC(=O)c1c(Br)c(Br)c(Br)c(Br)c1C(=O)OCC(CC)CCCC` (stereo not drawn), the result in assay [1], in assay [2] and in assay [3] was inactive.
Take `CCCCOCCOP(=O)(OCCOCCCC)OCCOCCCC`: the result in assay [1] and in assay [2] was inactive.
`c1cc2c3c(cccc3c1)CC2`: the outcome in assay [1], in assay [2] and in assay [3] was inactive.
As for `Cc1cccc(N)c1`, the outcome in assay [1], in assay [2] and in assay [3] was inactive.
For the compound `O=[N+]([O-])c1ccc(Cl)c(Cl)c1`, the result in assay [1], in assay [2] and in assay [3] was inactive.
In the case of `CCCCN(CC)C(=O)SCCC`, the result in assay [1], in assay [2] and in assay [3] was inactive.
Regarding `CC(Cc1ccc(OCC(=O)O)cc1)NCC(O)c1csc(C(F)(F)F)n1` (stereo not drawn), the result in assay [1], in assay [2] and in assay [3] was inactive.
Regarding `COP(=O)(O)OC`, the result in assay [1], in assay [2] and in assay [3] was inactive.
As for `CCOP(=S)(S)OCC`, the outcome in assay [1], in assay [2] and in assay [3] was inactive.
As to `O=P1(N(CCCl)CCCl)NCCCO1` (stereo not drawn), the outcome in assay [1], in assay [2] and in assay [3] was inactive.
Consider `O=P(OCC(Br)CBr)(OCC(Br)CBr)OCC(Br)CBr` (stereo not drawn), for which the result in assay [1], in assay [2] and in assay [3] was inactive.
`Nc1ccc([N+](=O)[O-])cc1Cl`: the result in assay [1], in assay [2] and in assay [3] was inactive.
For the compound `CCCN(CCC)c1c([N+](=O)[O-])cc(C(C)C)cc1[N+](=O)[O-]`, the outcome in assay [1], in assay [2] and in assay [3] was inactive.
`N#Cc1ccc(O)cc1`: the result in assay [1], in assay [2] and in assay [3] was inactive.
For the compound `CC1(C)CN=C(NN=C(/C=C/c2ccc(C(F)(F)F)cc2)/C=C/c2ccc(C(F)(F)F)cc2)NC1`, the result in assay [1], in assay [2] and in assay [3] was inactive.
Consider `O=[N+]([O-])c1ccccc1`, for which the result in assay [1], in assay [2] and in assay [3] was inactive.
